These results are taken from PubChem BioAssay (NCI).

Compounds without any hit were thinned out: in the full panel of roughly 79,000, 15% have a hit. Active and inactive are the calls of the source. No stated cut-off is given here; in the data, active means growth inhibition above about 70%; inactive means the rest.

This experiment is described as follows: NCI Yeast Anticancer Drug Screen. Data for the mlh1 rad18 strain (AID 175). The settings on record: S. cerevisiae mlh1 rad18 strain growth inhibition; at 50.0 µM; stronger effect = higher value. Put shortly:
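Compound-treated yeast growth, normalised to vehicle controls. Strain bears defined DNA repair mutations.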
As to `CC(=O)C(C)(O)C(OP(=O)(O)O)c1ccccc1` (stereo not given), the growth inhibition is 3.55% (inactive).
For `CSc1nc(N)n2nc(C3CC3)cc2n1`, the growth inhibition was 3.4% (inactive).
`CN(C)c1nc(Cl)nc2nc(Cl)[nH]c12`: the growth inhibition was 11.9% (inactive).
Next, `CCN1CCCC(N)C1` (stereo not given): -27.9% (inactive); `COC(=O)C1CCC(=O)CC1`: -3.15% (inactive); `CC/C=C\C/C=C\C/C=C\CCCCCCCC(=O)OC(COC(=O)CCCCCCCCCCCCCCCCC)COC1OC(CO)C(O)C(O)C1O` (stereo not given): 33.4% (inactive).
The result for `Cc1ccccc1OS(=O)(=O)c1ccc(Br)cc1` reads -15.8% (inactive); that for `CN1CCC(C(O)c2ccccc2)CC1` (stereo not given), 5.5% (inactive).
Consider `CC1CCC(C(C)C)N(C)CC1` (stereo not given), for which the growth inhibition is -2.2% (inactive).
Next, `c1cc2c(cc1CC1CO1)OCO2` (stereo not given): 15% (inactive).
With `CCOC(=O)c1cnc(N)nc1N`, the growth inhibition was 24.1% (inactive).
Take `[Fe+2].[Fe+2].c1ccc2c(c1)-c1nc-2nc2[n-]c(nc3nc(nc4[n-]c(n1)c1ccccc41)-c1ccccc1-3)c1cc3c4nc5nc(nc6[n-]c(nc7nc(nc([n-]4)c3cc21)-c1ccccc1-7)c1ccccc61)-c1ccccc1-5`: the growth inhibition is 2.35% (inactive).
The result for `Cc1ccc(S(=O)(=O)N2CCOCC2)cc1` reads -30.4% (inactive).
As for `NS(=O)(=O)c1cc2c(cc1Cl)NC(C(=O)NNC(=O)c1ccncc1)=NS2(=O)=O`, the growth inhibition is -20.4% (inactive).
The result for `C=C(C)C1CC=C(C)/C(=N\O)C1` (stereo not given) reads -5.6% (inactive); that for `CCOc1cccc2c1N[S@@](=O)S2`, 33.6% (inactive).
As to `CC(C)(C)SC(=S)SCC(=O)c1cc2ccccc2o1`, the growth inhibition was 37.9% (inactive).
The result for `COC1(c2ccccc2)OC(=O)C(C)(C)c2ccccc21` (stereo not given) reads 3.55% (inactive).
The result for `O/N=C/c1cc2c(cc1Br)OCO2` reads -17.6% (inactive); that for `COc1cc2ccncc2cc1O`, -16.1% (inactive); that for `Cc1cc(=O)[nH]c2cc(O)c(C(=O)O)cc12`, -8.15% (inactive).
Next, `N#Cc1cn(C2OC(CO)C3OC32)c2ncnc(NC(=O)c3ccccc3)c12` (stereo not given): 15.5% (inactive).
Take `CCc1ccc(C(C)=O)cc1`: the growth inhibition was 52.6% (inactive).
The result for `Nc1c(Br)cc(Br)cc1-c1cc(Br)cc(Br)c1N` reads 24.4% (inactive); that for `Oc1ccc(-c2c3ccccc3c(-c3ccc(OCCBr)cc3)c3ccccc23)cc1`, 7.4% (inactive); that for `OCC1CCN(CCOCc2ccccc2)C1` (stereo not given), 7.6% (inactive).
`CNC(=S)SSSC(=S)NC`: the growth inhibition was 5.55% (inactive).
`O=C1c2ccccc2C(=O)N1CNc1cccc(Cl)c1`: the growth inhibition is 22.4% (inactive).
In the case of `CCCCCCCCS(=O)(=O)NC`, the growth inhibition was 5.7% (inactive).
The result for `COC(=O)CCSC(=S)NCc1ccccc1` reads -12.7% (inactive); that for `O=C(NC1CCC(CC2CCC(NC(=O)C34CC5CC(CC(C5)C3)C4)CC2)CC1)C12CC3CC(CC(C3)C1)C2` (stereo not given), 4.35% (inactive).
The result for `CCOC(=N)CC(=O)NC(C)c1ccccc1` (stereo not given) reads 1.85% (inactive); that for `Nc1nc(C2CCCCC2)cc(=O)[nH]1`, -0.65% (inactive).
Next, `O=C1CNC(=O)N1Nc1ccccc1`: -5.3% (inactive); `Cc1cc(C)c(F)c(C)c1N`: -4.3% (inactive); `COC1OC(COC(=O)c2ccccc2)C(SC(=O)c2ccccc2)C1OC(=O)c1ccccc1` (stereo not given): -12.5% (inactive).
As to `CC1(C)CC(=O)C2=C(C1)NC(SSC1=C(C#N)C(c3ccc(F)cc3)C3=C(CC(C)(C)CC3=O)N1)=C(C#N)C2c1ccc(F)cc1` (stereo not given), the growth inhibition was -25.8% (inactive).
Next, `Oc1cccc(C=NCCN=Cc2cccc(O)c2O)c1O.[Fe]`: 1.15% (inactive); `CC(=O)OCC1OC(Nc2[nH]c(=O)n(C)c(=O)c2C(=O)CCl)C(OC(C)=O)C(OC(C)=O)C1OC(C)=O` (stereo not given): -4.15% (inactive).
The result for `Nc1cc(=O)n(C2CC(O)C(CO)O2)cn1` (stereo not given) reads 5.6% (inactive).
